# An excerpt weighted towards active compounds, which were near 9.6% of everything screened.
# Cav32 inh: human Cav3.2 channel inhibition, primary screen; Cav3.2-expressing cells, Fluo-4 calcium fluorescence FDSS; active compounds read low; B-score at 10 µM; actives 4% (n = 100,000);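 active = single-dose well whose peak fluorescence ratio is a statistical outlier from its plate by either plate-standardised score or position-corrected B-score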
# DAT uptake mod: human DAT dopamine uptake with cocaine, either direction. Q01959. LLC-PK1 hDAT cells, [14C]-dopamine uptake with cocaine IC80; actives deviate in either direction. B-score at 10 µM. actives 1.3% (n = 110,000);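 active = Z score or B-score, a plate-position-corrected score, falls beyond the plate's 99.7% confidence bounds, in either direction; inactive = both scores lie inside the 99.7% bounds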;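 note: scored against the spread of the other compound wells on the same plate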
# PostGolgi ctrl: yeast control strain growth, post-Golgi counter-screen; inhibition, % at 10 µM; efflux-deficient yeast background strain, growth absorbance A615, 16 h; actives 5% (n = 98,000); AID 738
# PLAP act: activates human placental alkaline phosphatase; P05187; purified PLAP enzyme, luminescent substrate read-out; active compounds read high; activation fold at 20 µM; actives 1.2% (n = 96,000); in the data active = activation fold above about 2
# PostGolgi yeast: growth inhibition of a yeast mutant, post-Golgi transport screen; inhibition, % at 10 µM; post-Golgi transport phenotypic cell assay; actives 0.9% (n = 98,000); AID 739;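 note: yeast cells grown in 1536-well plates; yeast grown about 18 h at 30C before absorbance read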
# * = called active by the depositor; x = no result shown. Cut-off read from the data, not from the text of the source, unless noted: active = inhibition above about 30%; inactive = the rest.
SMILES,Cav32 inh,DAT uptake mod,PostGolgi ctrl,PLAP act,PostGolgi yeast
CCOC(=O)C1=C(C)N=C2SC(C)C(=O)N2C1c1ccc(OC(C)=O)c(OC)c1 (stereo not given),-2,-0.14,47*,x,0
CN(Cc1ccccc1)S(=O)(=O)c1ccc2[nH]cc(C(=O)NCC3CCCO3)c(=O)c2c1 (stereo not given),x,x,6,x,9
COc1ccc(CNC(=O)C2CCCN(S(=O)(=O)c3cc(C)ccc3OC)C2)cc1 (stereo not given),-3.3*,-1.2,40*,0.9,-5
Cc1ccc(-c2nc3cnccn3c2Nc2ccc3c(c2)OCO3)cc1,-1.2,0.95,10,1.6,5
COC(=O)C1=NN(C(=O)c2ccc(C)cc2)C(O)(c2ccc(Cl)cc2)C1 (stereo not given),-3.2*,1.1,12,1.5,-5
COC1=C(N)C(=O)c2nc(-c3nc(C(=O)O)c(C)c(-c4ccc(OC)c(OC)c4O)c3N)ccc2C1=O,0.071,-4.1*,x,x,x
Cc1cccc(-n2c(CCn3nc(C)c([N+](=O)[O-])c3C)n[nH]c2=S)c1,0.83,0.83,13,2.1*,-4
O=[N+]([O-])c1cc(Cl)cc(/C=N\Nc2ccccn2)c1O,-3.7*,0.6,19,1,80*
CCOC(=O)N1CCN(C(=O)COc2ccc(S(=O)(=O)NC(C)C)cc2)CC1,0.86,-0.52,x,1.2,x
O=C(c1noc2c1CCCC2)N1CCN(c2ccc(F)cc2)CC1,0.2,-0.013,34*,0.9,4
CCOc1cc(Cl)c(S(=O)(=O)NCc2ccccn2)cc1Cl,0.02,1.1,6,1.6,-2
NC(=O)C1=C[C@@H](c2csc3ccccc23)C[C@@H](OCCCCO)O1,1.2,0.0027,x,x,x
O=C(CSc1nnc(Cn2c(=O)sc3ccccc32)n1-c1ccccc1)Nc1nccs1,-0.89,-0.64,13,1.3,15
C/C=C1\COC(C(=O)NCc2ccncc2)(C(F)(F)F)C=C1C=C1CCCCC1 (stereo not given),-2.6,-0.98,x,x,x
O=C(c1ccccc1C(=O)N1CCN(c2ccc(F)cc2)CC1)N1CCN(c2ccc(F)cc2)CC1,-4.1*,0.097,10,1.5,-1
Cc1cc(S(=O)(=O)N2CCN(c3ncccn3)CC2)ccc1-n1cnnn1,1.9,0.86,0,x,8
COc1ccccc1N1CCN(C(=O)COc2ccc(C)cc2Br)CC1,-3.4,0.37,35*,1.3,-1
Cc1cc(C)nc(N2CCC(C(=O)Nc3cccc(C(F)(F)F)c3)CC2)n1,-4.2*,0.28,23,1.2,2
Cc1ccc(-c2nnn(CC(=O)N(Cc3cccs3)C(C(=O)NC(C)(C)C)c3ccco3)n2)o1 (stereo not given),-4.8,-0.32,24,1.2,-6
O=C(CN(Cc1ccccc1)S(=O)(=O)c1ccccc1)N/N=C/c1ccc2c(c1)OCO2,-4.2*,-0.25,10,1.3,0
COc1ccccc1N(CC(=O)N/N=C/c1ccc(OCC(=O)NCc2ccco2)cc1)S(=O)(=O)c1ccc(C)cc1,0.1,-0.36,-7,2*,-6
COC(=O)c1cc(CSc2nc3ccccc3[nH]2)oc1C,-1.2,0.21,6,2.3*,-3
O=C(CSc1nnc2c(n1)[nH]c1ccc(F)cc12)OCc1ccccc1,0.44,-8.6*,0,0.9,-2
O=C(Nc1ccccc1)c1ccc(CN2CCC(Cc3ccccc3)CC2)cc1,-0.26,-0.95,x,x,x
COc1cc(C(c2c(C)[nH][nH]c2=O)c2c(C)[nH][nH]c2=O)ccc1OC(=O)c1cccc([N+](=O)[O-])c1,-0.061,0.021,13,1.2,-3
SMILES,Cav32 inh,DAT uptake mod,PostGolgi ctrl,PLAP act,PostGolgi yeast
COc1ccc(CNc2oc(COc3ccccc3)nc2C#N)cc1,x,x,14,0.9,-4
COc1ccc(NC(=O)c2onc(C)c2Cl)cc1OC,-0.11,0.72,34*,1.1,2
Cc1nc(N2CCN(S(=O)(=O)c3ccccc3)CC2)c2c3c(sc2n1)CC(C)CC3 (stereo not given),-0.074,-0.012,30,1.3,-3
CCOC(=O)C1CCCN(CC(=O)Nc2c(C(=O)OC)[nH]c3ccc(Br)cc23)C1 (stereo not given),-4.3*,1.1,56*,1.5,1
CCOc1cc(OCC)cc(C(=O)Nc2cccnc2)c1,0.69,0.79,-9,0.8,6
CN1c2ccccc2C(O)=C(C(=S)Nc2ccc(Cl)cc2)S1(=O)=O,-7.4*,0.54,27,1.3,5
Cc1ccc(C(=O)O/N=C2\CCCc3ccccc32)cc1,0.06,-0.88,38*,0.9,-2
COC(=O)/C(=C1/Oc2cc(C)oc(=O)c2S1)C(F)(F)F,0.35,-1.6,78*,x,5
O=C(NCc1ccc(OC(F)(F)F)cc1)C1CC(c2cccc(F)c2)=NO1 (stereo not given),-3.2*,-0.42,x,x,x
COc1cccc(-c2nnc(NC(=O)c3ccc(S(=O)(=O)N4CC(C)OC(C)C4)cc3)o2)c1 (stereo not given),x,x,-2,1.5,-4
O=c1c2ccccc2nc(-c2ccc(Cl)c(Cl)c2)n1O,-4.3*,-0.57,-19,0.8,-12
CC1CCN(c2cc(N)c(Cl)cc2[N+](=O)[O-])CC1,-3.2,0.038,38*,0.9,-6
Clc1cccc(Cl)c1CON/C=N/c1ncnc2sccc12,0.036,-0.39,12,0.9,-8
Cc1cc(Br)ccc1OCC(=O)N(Cc1nc(-c2ccccc2)no1)C(C)C,-4.8*,-1.3,26,1.4,-2
O=C(NNC(=O)C1CCCO1)c1ccccc1Cl (stereo not given),0.0027,0.44,2,2*,-8
Cn1c(=O)c2ncn(CC(=O)NCCOc3ccccc3)c2n(C)c1=O,-0.038,0.28,1,1.2,30*
COc1ccc(CNC(=O)C(OC(C)=O)c2ccccn2)cc1 (stereo not given),-0.0074,-0.58,8,1,7
COc1ccc(NC(=O)c2cc(-c3cc(C)cc(C)c3O)n[nH]2)cc1Cl,-0.77,-1.5,10,1,28
c1cc2ccc3ccc(-n4cnnn4)c4ccc(c1)c2c34,1,-1.5,30*,1.2,-7
C=CCN(CC=C)S(=O)(=O)c1ccc(NC(=S)NC(=O)Cc2ccc(OC)cc2)cc1,-3.8,0.17,10,0.6,-10
COc1ccc(/C=N/NC(=O)c2cccc([N+](=O)[O-])c2)cc1OC(=O)c1ccccc1,-0.92,-0.033,33*,1.8,-13
O=C(NCc1ccc2c(c1)OCO2)c1cccc(S(=O)(=O)N2CCCCC2)c1,-1.4,-0.57,31*,x,7
CCN(CC)C(=O)C1CCCN(c2ccc([N+](=O)[O-])cc2/C=N/NC(=O)c2cccc(Br)c2)C1 (stereo not given),-7.2*,0.59,9,1.3,2
Cc1ccc(CNC(=O)C2CCCN(S(=O)(=O)c3c(C)n[nH]c3C)C2)cc1 (stereo not given),0.049,1.8,17,2.3*,10
COC(=O)CSc1nc2cc(C)ccc2cc1C#N,1.2,-0.081,1,1,0
COCCCNC(=O)C1C2C=CC3(CN(Cc4ccc(C)cc4)C(=O)C13)O2 (stereo not given),0.38,-0.96,33*,1.2,-7
Cc1cc(C)cc(N(CC(=O)NCCSc2ccccn2)S(=O)(=O)c2ccccc2)c1,-3,0.81,31*,1.3,-3
